An excerpt weighted towards active compounds, which were near 3.4% of everything screened.
proKLK7 act: activators of human kallikrein-7 zymogen; P49862; activation, % at 7 µM; purified proKLK7, EDANS-DABCYL substrate fluorescence; 100% is mature enzyme control, 0% vehicle; 370,000 compounds, 0.9% hits;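 active = activation above the mean of all tested compounds plus 3 SD, computed per campaign excluding outliers beyond control limits, cut at about 13% in these data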
Target sequence (P49862 whole entry, looked up): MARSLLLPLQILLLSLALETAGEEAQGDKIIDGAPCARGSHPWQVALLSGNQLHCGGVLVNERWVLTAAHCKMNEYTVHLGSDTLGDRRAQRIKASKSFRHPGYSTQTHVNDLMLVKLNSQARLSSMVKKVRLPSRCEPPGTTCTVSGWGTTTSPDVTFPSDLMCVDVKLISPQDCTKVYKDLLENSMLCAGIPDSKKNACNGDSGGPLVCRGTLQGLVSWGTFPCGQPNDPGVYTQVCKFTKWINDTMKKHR
PLC-beta3 inh: inhibitors of human phospholipase C beta3; Q01970; Purified PLC-beta3, fluorogenic substrate, fluorescence; inhibition, % at 12.2 µM; 370,000 compounds, 0.18% hits; AID 720704; in the data active = inhibition above about 11%;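 note: 0% = median of compound wells on plate and 100% = full blocker control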
HGIII-sPLA2 inh: Blocks human group III sPLA2 activity; AID 743126; 370,000 compounds, 0.56% hits; QFRET BODIPY PC-A2 liposome hydrolysis, fluorescence; inhibition, % at 12.2 µM; Q9NZ20;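 active = inhibition above mean plus 3 SD of compounds lying within the high and low control bounds, cut at about 19% in these data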;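 note: 0% = median of test compound wells and 100% = no enzyme DMSO wells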
ADAM10 inh: ADAM10 inhibition, QFRET primary screen | recombinant ADAM10, EDANS/DABCYL FRET peptide cleavage, 3 h | inhibition, % at 7 µM | 370,000 compounds, 0.62% hits;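 active = inhibition above a per-campaign cutoff equal to the mean of compounds falling between control-based bounds plus 3 SD, cut at about 20% in these data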;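 note: 0% = DMSO wells while the 100% control is not disclosed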
ADAM17 inh: inhibits human ADAM17 | P78536 | recombinant ADAM17, EDANS/DABCYL FRET peptide cleavage | inhibition, % at 6.95 µM | 370,000 compounds, 0.83% hits | AID 720648;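 active = inhibition above the mean of compounds lying between control limits plus 3 SD, set per campaign, cut at about 8.5% in these data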;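 note: 0% = DMSO-only wells as the low control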
PLCg1 inh: blocks human PLC-gamma1 enzyme activity; P19174; 370,000 compounds, 0.84% hits; AID 720700; purified PLC-gamma1, fluorogenic substrate, fluorescence; inhibition, % at 12.2 µM; in the data active = inhibition above about 9.5%
KLK7 act conf: confirmation of human kallikrein-7 zymogen activators; shares compounds with proKLK7 act; 3,200 compounds, 68% hits; activation, % at 7 µM; purified proKLK7, EDANS-DABCYL substrate fluorescence; scaled: vehicle 0, mature enzyme 100;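 active = activation, as change over the incubation, above the mean of all tested compounds plus 3 SD, cut at about 13% in these data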
EDANS-DABCYL int: fluorescence interference counter-screen for KLK7 activators; shares compounds with proKLK7 act; EDANS-DABCYL substrate fluorescence interference, no enzyme, 4 h; solvent 0%, active enzyme control 100%; activation, % at 7 µM; 3,200 compounds, 80% hits; AID 686952;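 active = activation above the all-compound mean plus 3 SD, ignoring values outside control-based bounds, cut at about 4.8% in these data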;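 note: value is the 4 h activation minus the activation read at time zero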
EDANS interf: optically interferes with EDANS-DABCYL fluorescence, kallikrein-7 activator counter-screen | EDANS-DABCYL peptide fluorescence interference, no enzyme | shares compounds with proKLK7 act | EC50, µM | 250 compounds, 20% hits | AID 720493;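 active = compounds that raise the fluorescence signal in this interference counterscreen, with EC50 at or below 10 µM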;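 note: intact quenched peptide substrate alone read at 355 nm excitation and 520 nm emission; signal is fluorescence gain from T0 to T4 after four hours at room temperature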
Numbers without * were called inactive; i = inactive; / = not tested or not shown.

SMILES	proKLK7 act	PLC-beta3 inh	HGIII-sPLA2 inh	ADAM10 inh	ADAM17 inh	PLCg1 inh	KLK7 act conf	EDANS-DABCYL int	others
CN(C)C(CNC(=O)c1cc(-c2ccco2)nc2ccccc12)c1ccccc1 (stereo not drawn)	31*	i	-6	i	-326	i	1	1
O=C(CN1CCC(n2nnc3cc(F)ccc32)CC1)N1CCCc2ccccc21	0	3	-2	-7	-2	-2	/	/
Cc1ccc2cc(F)ccc2n1	-1	-1	9	-4	-8	3	/	/
Cc1ccc(S(=O)(=O)NCC(=O)N2CCN(c3ccccn3)CC2)s1	0	-1	16	-13	-3	3	/	/
O=C(NN1CCOCC1)c1cc(-c2ccccc2)nc2ccccc12	-1	-2	2	-3	0	-2	/	/
COc1ccc(OC)c(NC(=O)c2cc(S(=O)(=O)NCc3ccco3)ccc2F)c1	13*	-15	-27	-2	-1	-6	-1	1
CSC[C@H](NC(=O)COc1cc2c(c3oc(=O)c(C)c(C)c13)CCC(C)(C)O2)C(=O)O	60*	i	0	i	i	i	62*	70*
O=C(COC(=O)c1ccccc1NCCO)Nc1ccc(S(=O)(=O)NC2=NCCCCC2)cc1	23*	i	-5	i	i	i	-32	-21
CSc1ccc(CNC(=O)C2(C)CCCN(C(C)C)C2)cc1 (stereo not drawn)	1	0	4	-14	-4	-2	/	/
CC(C)CNC(=O)C1(C)CCCN1Cc1ccc(S(C)(=O)=O)cc1 (stereo not drawn)	-1	-4	15	-13	-6	-2	/	/
O=C(O)c1cc(-c2cccs2)nc2cc3c(cc12)OCCO3	30*	i	-1	i	i	i	42*	50*
COC(=O)[C@]12C[C@H](CC(=O)N3CCCC3)C(=O)N(CCC3=CCCCC3)C1=C[C@H](COCc1ccccc1)O[C@@H]2C	1	0	-6	1	-2	1	/	/
COc1cc(C2N(C)C(=O)c3ccccc3N2C)ccc1O (stereo not drawn)	46*	i	3	i	i	i	43*	42*
C[C@@H]1C=CCCO[C@]12C(=O)N(CC1CC1)c1cccc(Br)c12	1	1	2	1	0	-2	/	/
c1ccc(OCCSc2nc3ccccc3[nH]2)cc1	0	1	-8	5	4	5	/	/
COc1ccc(N(CC(O)Cn2c(C)nc3ccccc32)S(=O)(=O)c2ccc(C)cc2)cc1 (stereo not drawn)	0	1	2	0	2	2	/	/
Cc1cc(=O)oc2cc(N3C(=O)CC(Cc4ccccc4)C3=O)ccc12 (stereo not drawn)	19*	-30	-2	-278	-89	-16	25*	23*
CSc1nn(-c2ccc(C(=O)OC(C(=O)NC(N)=O)C(C)C)cc2)c(=S)s1 (stereo not drawn)	0	0	-1	-2	-1	0	/	/
Cc1noc(/C=C/N(C)C)c1S(=O)(=O)N1CCN(c2ccc(F)cc2)CC1	-1	-10	12	1	-3	-1	/	/
COc1cc2c(cc1OC)C(c1cccs1)N(C(=O)C(C)C)CC2 (stereo not drawn)	0	1	1	4	-3	-1	/	/
CC1=C(C#N)C(C)C2=C(CC(C)(C)CC2=O)N1 (stereo not drawn)	16*	i	7	i	-317	i	39*	40*
COc1ccc(OC)c(/C=N/n2c(COc3ccccc3)n[nH]c2=S)c1	20*	-78	13	-89	-39	-49	43*	37*
Cc1cc(C)c2c(N)c(C(=O)Nc3nccs3)sc2n1	120*	i	7	i	i	i	-3	-11
CC1CCCCC1NC(=O)CN1C(=O)c2cccc(N)c2C1=O (stereo not drawn)	34*	i	-3	-344	-139	i	78*	70*
Cc1[nH]c2ccccc2c1Cc1n[nH]c(=S)o1	0	-2	11	-7	-1	1	/	/
SMILES	proKLK7 act	PLC-beta3 inh	HGIII-sPLA2 inh	ADAM10 inh	ADAM17 inh	PLCg1 inh	KLK7 act conf	EDANS-DABCYL int	others
N#Cc1c(C(F)(F)F)cc(-c2ccc(F)cc2)[nH]c1=O	8	-200	-11	i	-401	-178	/	/
CC(C)N(C(=O)[C@H]1C[C@H](CC(=O)NCCc2ccccn2)C(=O)N2CCc3c([nH]c4cc(-c5ccco5)ccc34)[C@]12C)C(C)C	184*	i	-15	i	-458	i	29*	30*
CCOC(=O)N1CCC2(CC1)NC(=O)c1ccccc1N2	21*	-493	-3	i	-452	-357	30*	24*	EDANS interf=>69
CN1C(=O)c2ccccc2N(C)C1c1ccc2c(c1)OCO2 (stereo not drawn)	19*	i	3	i	-416	-433	22*	18*	EDANS interf=>69
COc1ccc(C2=NN(c3ccc(C(=O)O)cc3)C(c3ccc(OC)c(OC)c3)C2)cc1 (stereo not drawn)	67*	i	-37	i	i	i	65*	63*
CCN(CC)CCn1nc2c3c(cccc3c1=O)-c1ccccc1-2	18*	-172	-4	-59	-14	-161	-5	-14
O=C(CSc1ccccn1)Nc1nc2ccccc2s1	-1	1	-11	6	1	0	/	/
CC(=O)Nc1cc2c3c(cccc3c1)-c1ccccc1-2	89*	i	-5	i	-481	i	28*	-18	EDANS interf=9.9*
C=C(C)Cn1c2ccc(NC(=O)NCCc3cccs3)cc2c(=O)n1C	26*	i	9	i	i	i	19*	9.8*	EDANS interf=>70
COC(=O)C1=CN(c2ccc(OC)cc2OC)C(N)=C(C#N)C1c1ccccc1F (stereo not drawn)	114*	-21	4	-109	-29	-18	19*	41*
CCCCn1c(NC(C)=O)c(C#N)c2nc3ccccc3nc21	-21	i	-6	i	-344	i	/	/
C=CCOC(=O)COc1ccc2c(C)c(CC)c(=O)oc2c1	27*	-143	3	i	-203	-94	11	13*
CCN1C(=O)c2cccc3c(S(=O)(=O)NC(Cc4ccccc4)C(=O)O)ccc1c23 (stereo not drawn)	51*	i	-1	-443	-169	i	66*	67*

Bioassay records: PubChem, The Scripps Research Institute Molecular Screening Center
